Source: PubChem BioAssay (Pan Lab, Icahn School of Medicine at Mount Sinai)
Shown is part of a subset that was picked to be rich in hits.
RBX1-CUL1 inh: human ROC1-CUL1 E3 ligase inhibition. AID 1347404. in vitro K48 di-Ub FRET, acceptor:donor ratio, 45 min. inhibition, % at 10 µM. hit rate 0.6% among 140,000. P62877+Q13616; in the data active = inhibition above about 25%
Target sequence (P62877 whole entry, looked up): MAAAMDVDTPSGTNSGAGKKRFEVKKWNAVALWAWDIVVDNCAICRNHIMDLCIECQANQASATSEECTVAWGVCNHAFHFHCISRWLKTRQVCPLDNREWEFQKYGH
Target sequence (Q13616 whole entry, looked up): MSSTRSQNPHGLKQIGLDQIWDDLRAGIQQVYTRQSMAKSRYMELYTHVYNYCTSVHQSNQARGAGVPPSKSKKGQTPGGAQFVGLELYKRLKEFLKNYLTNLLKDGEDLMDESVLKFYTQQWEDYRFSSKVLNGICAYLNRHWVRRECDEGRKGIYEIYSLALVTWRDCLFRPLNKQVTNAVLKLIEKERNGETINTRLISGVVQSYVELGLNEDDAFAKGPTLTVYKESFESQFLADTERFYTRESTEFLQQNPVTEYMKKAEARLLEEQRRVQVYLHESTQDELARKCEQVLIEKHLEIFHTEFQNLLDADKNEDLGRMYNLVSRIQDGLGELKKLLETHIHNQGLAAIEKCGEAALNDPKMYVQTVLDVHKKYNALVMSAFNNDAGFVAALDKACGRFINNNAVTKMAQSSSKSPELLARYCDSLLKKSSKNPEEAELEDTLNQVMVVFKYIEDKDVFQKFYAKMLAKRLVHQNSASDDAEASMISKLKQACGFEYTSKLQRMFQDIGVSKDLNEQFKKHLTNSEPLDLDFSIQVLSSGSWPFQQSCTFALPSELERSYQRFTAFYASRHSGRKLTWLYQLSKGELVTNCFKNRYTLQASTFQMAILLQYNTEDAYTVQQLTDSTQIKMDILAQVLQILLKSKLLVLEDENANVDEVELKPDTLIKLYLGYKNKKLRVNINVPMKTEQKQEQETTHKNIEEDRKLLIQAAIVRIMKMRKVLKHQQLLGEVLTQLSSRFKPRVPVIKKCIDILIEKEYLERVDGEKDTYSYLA
Active calls of the source: *.

SMILES	RBX1-CUL1 inh
Cc1[nH]n(-c2ccccc2)c(=O)c1C(c1ccc(-c2ccc(Br)cc2)o1)c1c(C)[nH]n(-c2ccccc2)c1=O	-9
COc1ccc(C(=O)Oc2ccc(/C=c3/sc4n(c3=O)C(c3ccccc3Cl)C3=C(N=4)c4ccccc4CC3)cc2)cc1 (centres undefined)	-9
COc1cc(CC2=NC(=O)N(Cc3ccc(C)cc3)C2=O)ccc1OCc1cccc(C(=O)O)c1	17
COc1cc(/C=C2\C(=O)N(c3cccc(F)c3)N=C2C)ccc1O	0
CN1C(=O)/C(=C/c2ccc3c(c2)OCO3)SC1=Nc1ccc(C(=O)O)cc1	12
CCOC(=O)NC(=O)c1cc2cc(Br)ccc2oc1=O	0
CCOc1cc(C2C3CC(C(C)(C)C)CC=C3C(C#N)C(=N)C2(C#N)C#N)c(Br)cc1OCC#N (centres undefined)	7
COC(=O)c1cc(NC(=O)CSc2nnc(Cc3ccccc3)o2)ccc1Cl	11
N#CC1C(=N)Oc2n[nH]c(-c3ccc([N+](=O)[O-])cc3)c2C1c1ccncc1 (centres undefined)	10
O=C(Nc1ccccc1Oc1cccnc1)C1CCCN1Cc1cccnc1 (centres undefined)	-3
Cc1ccc(NC(=O)CN2C(=O)S/C(=C\c3cccn3-c3cccc(C(=O)O)c3)C2=O)cc1C	48*
N#Cc1ccc(/C=C2/SC(=Nc3ccccc3)N(Cc3ccc(C(=O)O)cc3)C2=O)cc1	-2
CCCCCCC(=O)NC(Nc1ccccc1Cl)C(Cl)(Cl)Cl (centres undefined)	10
C#CCOCC(O)CN1CCN(c2cccc(C(F)(F)F)c2)CC1 (centres undefined)	6
NC(=O)c1ccc(-c2ccc(/C=C3/C(=O)NN(c4ccc(F)cc4)C3=O)o2)cc1	5
COC(=O)C(O)(C1C(=O)N(c2ccccc2)N=C1C)C(F)(F)F (centres undefined)	75*
O=C(Nc1cc(F)cc(F)c1)c1cnn(-c2ccccc2)c1-c1ccccc1	-1
COc1cc(OC)cc(C(=O)NCC2CCCN(Cc3cnc(SC)nc3)C2)c1 (centres undefined)	2
N#CC1C(=N)Oc2n[nH]c(-c3ccc(-c4ccccc4)cc3)c2C1c1ccccn1 (centres undefined)	31*
COc1ccc(-c2cc(C(F)(F)F)n3nc(C(=O)Nc4ccccc4C(F)(F)F)c(Br)c3n2)cc1	2
O=C(NCc1ccccc1)OCSc1ccccc1	-2
Cc1ccc(NC(=O)CSc2nnc(Cc3ccccc3)o2)cc1C	11
CC1=NOC(=O)/C1=C\c1ccc(N(C)C)cc1	1
O=C(NC1CCS(=O)(=O)C1)C1(c2ccccc2)CCCC1 (centres undefined)	4
CSc1ccc(S(=O)(=O)N2CCC(C(=O)NC3CCCC3)CC2)cc1	8
SMILES	RBX1-CUL1 inh
CCN(CC)CCOC(=O)c1ccc2c(c1)c(C)c(C)n2Cc1ccccc1	2
COc1ccc(Nc2cccc(C(F)(F)F)c2)c(C(=O)O)c1	-4
Cc1cc(/C=C2\C(=O)NC(=S)N(c3cccc(Cl)c3)C2=O)c(C)n1-c1sc2c(c1C(=O)Nc1ccccc1)CCCC2	8
Cc1cccc(N2NC(=O)/C(=C/c3ccc(-c4ccc(S(N)(=O)=O)cc4)o3)C2=O)c1	32*
CCOc1cc(/C=C2\C(=O)N(c3cccc(C(=O)O)c3)N=C2C(F)(F)F)ccc1OCC(=O)Nc1ccccc1OC	15
O=C(Oc1ccc2c(C(F)(F)F)cc(=O)oc2c1)c1ccccc1	-1
CNS(=O)(=O)c1cnccc1N1CCN(c2ccc(S(N)(=O)=O)cc2)CC1	-3
CCN(CC)c1ccc(/C=C2\SC(=Nc3ccc(Cl)c(Cl)c3)NC2=O)o1	29*
Cc1ccc(C)n1-c1ccc(OC(=O)c2ccccc2)cc1	2
CCOC(=O)c1ccc(N2NC(=O)/C(=C/c3ccc(-c4ccc(Br)cc4C(=O)O)o3)C2=O)cc1	98*
Cc1[nH]n(-c2ccccc2)c(=O)c1C(C[N+](=O)[O-])c1ccc(F)cc1 (centres undefined)	59*
CN1C(=O)C(=NCCc2ccccc2)C2c3ccccc3C(=O)c3cccc1c32 (centres undefined)	36*
Cc1ccc(C(=O)c2coc3c2cc(O)c2ccccc23)cc1	-8
CC1CN(C2=NC(=O)/C(=C/c3cccs3)S2)CC(C)O1 (centres undefined)	-3
Cc1ccc(CN2C(=O)S/C(=C\c3ccc(-c4ccc(C(=O)O)c(Cl)c4)o3)C2=O)cc1	69*
CCc1noc(C)c1C(=O)Nc1ccccc1OC	4
N#CC1C(=N)Oc2c(ccc3ccccc23)C1c1ccsc1 (centres undefined)	8
O=C1NC(=S)N=C1Cc1ccc(OCc2cccc(C(=O)O)c2)cc1	26*
Cn1c2ccccc2c2cc(/C=C/c3nc4ccccc4s3)ccc21	0
COc1ccc(Br)cc1C1Nc2ccc(C(F)(F)F)cc2C2C=CCC21 (centres undefined)	3
O=C1NN(c2ccc(Cl)c(Cl)c2)C(=O)/C1=C/c1cccc([N+](=O)[O-])c1	9
COc1ccc(-c2cc(C(F)(F)F)nc(SCC(=O)N3CCc4ccccc4C3)n2)cc1	1
O=c1[nH]c(-c2cccc(Cl)c2Cl)nc2sc3c(c12)CCCCCC3	-12
COCC(=O)N1CCCC(Nc2cccc(F)c2)C1 (centres undefined)	0
CCN(CC1CCCO1)C(=O)CC1(c2ccccc2)CC(=O)N(CCCOc2cccnc2)C1=O (centres undefined)	8
SMILES	RBX1-CUL1 inh
Cc1cccc(C(=O)N2CCC(N3CCCC(C(=O)NC4CC4)C3)CC2)c1 (centres undefined)	11
COCc1cn(CC2CCN(C(=O)NCc3ccccc3F)CC2)nn1	-8
COc1cc(-c2c(F)c(F)c(F)c(F)c2F)nc(N)n1	35*
COc1cc(NC(=S)NCC(C)C)c(OC)cc1Cl	-15
O=S(=O)(N=C(Nc1cccc(F)c1)c1ccccc1)c1ccccc1	-3
Cc1ccccc1C1=N/C(=C\c2ccc(OCc3ccccc3)c(OCc3ccccc3)c2)C(=O)O1	3
O=C(O)c1cccc(N=C2C(=O)c3ccccc3C(=O)C2N2CCOCC2)c1 (centres undefined)	54*
CC1=NN(c2nc(-c3ccc(Br)cc3)cs2)C(=O)C1N=Nc1cccc(O)c1 (centres undefined)	-1
COc1cc(/C=C2/C(=O)N(c3ccccc3)N=C2C)ccc1OCc1ccc(F)cc1	10
NC(=O)c1ccc(C2CCCN2Cc2cnn(-c3ccccc3F)c2)s1 (centres undefined)	-3
C=CCc1cc(/C=c2/sc3n(c2=O)C(c2cccc(OC)c2OCC)C(C(=O)OCC)=C(C)N=3)cc(OC)c1O (centres undefined)	-11
NC(=O)Cn1cc(/C=C2\SC(=Nc3ccccc3)N(C3CCCC3)C2=O)c2ccccc21	-6
Cc1ccccc1C(=O)N1CCN(S(=O)(=O)c2ccc(Cl)s2)CC1	-1
CCOc1cc(CNCc2cccs2)cc(Br)c1OC	-8
Cc1ccccc1S(=O)(=O)NCCC(C)C	-7
O=C1c2ccccc2C(=O)C(O)(O)C1(O)O	100*
CCOc1cc(/C=C2\C(=O)NN(c3cccc(Cl)c3)C2=O)c(Br)c(Br)c1O	62*
N=C1S/C(=C\c2ccc(-c3ccccc3C(=O)O)o2)C(=O)N1c1ccc(Cl)cc1Cl	100*
COc1cc(/C=C2\SC(=O)N(Cc3ccc(F)cc3)C2=O)ccc1OCc1ccc(C(=O)O)cc1	17
CSC1=N/C(=C\c2ccc(F)cc2)C(=O)S1	7
CC(Oc1ccc(F)cc1F)C(=O)N1CCN(c2ccc(F)cc2)CC1 (centres undefined)	1
COc1ccc(CNC(=O)CN(c2ccc(OC)c(OC)c2)S(=O)(=O)c2ccccc2)cc1	7
